Results as given in PubChem BioAssay AID1159580 (chemical genetic matrix, 2015).
Values joined by “and” are separate entries in the source; they are usually repeats but may differ in a detail not shown here. Identical values can stand only once. Screen size: about 5,500 compounds; about 2,000 (36%) were called active. Roughly 18% stayed inconclusive and do not appear here. Cut-off read from the data, not from the text of the source: active = normalized growth mostly below about 0.91 (no sharp cut-off); inconclusive = no clear call, values can overlap the other calls; inactive = mostly above about 0.92. The list shows a part of the results.

Assay: chemical genetic growth profiling, strain panel (AID 1159580);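 note: tested at 20 µM; growth read once vehicle control cultures reached saturation at 30 °C; 1 = growth at the plate median or of vehicle wells; lower values mean less growth of the strain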
Conditions: growth OD

Measured: normalized growth

CC1=C(/C=C/C(C)=C/C=C/C(C)=C\C(=O)O)C(C)(C)CCC1
inactive: S. cerevisiae deletion strains, locus YJR075W, strain HOC1, hits give low values 0.962 and 1.01 | S. cerevisiae deletion strains, locus YKL009W, strain mrt4, hits give low values 0.94 | S. cerevisiae deletion strains, locus YKL068W, hits give low values 1 | S. cerevisiae deletion strains, locus YKL085W, strain MDH1 (second series), hits give low values 0.941 | S. cerevisiae deletion strains, locus YKL085W, strain MDH1, hits give low values 0.941 | S. cerevisiae deletion strains, locus YKL160W, strain elf1, hits give low values 0.977 | S. cerevisiae deletion strains, locus YKL190W, strain CNB1, hits give low values 0.989 | S. cerevisiae deletion strains, locus YKR001C, strain vps1, hits give low values 0.942 | S. cerevisiae deletion strains, locus YKR026C, strain gcn3, hits give low values 0.982 | S. cerevisiae deletion strains, locus YKR091W, strain srl3, hits give low values 0.988 | S. cerevisiae deletion strains, locus YLL001W, strain dnm1, hits give low values 0.93 | S. cerevisiae deletion strains, locus YLL026W, hits give low values 0.966 | S. cerevisiae deletion strains, locus YLL041C, strain sdh2, hits give low values 0.99 | S. cerevisiae deletion strains, locus YLR027C, strain aat2, hits give low values 0.958 | S. cerevisiae deletion strains, locus YLR039C, strain RIC1, hits give low values 0.866 | S. cerevisiae deletion strains, locus YLR058C, strain SHM2, hits give low values 1 | S. cerevisiae deletion strains, locus YLR102C, strain apc9, hits give low values 1 | S. cerevisiae deletion strains, locus YLR113W, strain HOG1, hits give low values 1.08 | S. cerevisiae deletion strains, locus YLR221C, strain rsa3, hits give low values 1.02 | S. cerevisiae deletion strains, locus YLR258W, strain gsy2, hits give low values 0.992 | S. cerevisiae deletion strains, locus YLR262C, strain YPT6 (second series), hits give low values 0.925 | S. cerevisiae deletion strains, locus YLR262C, strain YPT6, hits give low values 0.875 | S. cerevisiae deletion strains, locus YLR268W, strain sec22, hits give low values 0.966 | S. cerevisiae deletion strains, locus YLR320W, strain mms22, hits give low values 0.993 | S. cerevisiae deletion strains, locus YLR330W, strain CHS5, hits give low values 1.01 | S. cerevisiae deletion strains, locus YLR342W, strain FKS1 (second series), hits give low values 0.952 | S. cerevisiae deletion strains, locus YLR342W, strain FKS1, hits give low values 0.953 | S. cerevisiae deletion strains, locus YLR357W, strain rsc2, hits give low values 0.982 | S. cerevisiae deletion strains, locus YLR370C, strain arc18, hits give low values 0.996 | S. cerevisiae deletion strains, locus YLR371W, strain rom2, hits give low values 1.01 | S. cerevisiae deletion strains, locus YLR384C, strain iki3, hits give low values 0.973 | S. cerevisiae deletion strains, locus YLR418C, strain cdc73, hits give low values 0.846 | S. cerevisiae deletion strains, locus YML016C, strain PPZ1, hits give low values 1 | S. cerevisiae deletion strains, locus YML032C, strain rad52, hits give low values 0.978 | S. cerevisiae deletion strains, locus YML120C, strain ndi1, hits give low values 0.977 | S. cerevisiae deletion strains, locus YML124C, strain tub3, hits give low values 0.998 | S. cerevisiae deletion strains, locus YMR058W, strain fet3, hits give low values 0.978 | S. cerevisiae deletion strains, locus YMR078C, strain ctf18, hits give low values 0.998 | S. cerevisiae deletion strains, locus YMR125W, strain sto1, hits give low values 1.01 | S. cerevisiae deletion strains, locus YMR129W, hits give low values 0.987 | S. cerevisiae deletion strains, locus YMR205C, strain PFK2, hits give low values 0.971 | S. cerevisiae deletion strains, locus YMR223W, strain ubp8, hits give low values 0.976 | S. cerevisiae deletion strains, locus YMR231W, strain pep5, hits give low values 0.98 | S. cerevisiae deletion strains, locus YMR263W, strain SAP30, hits give low values 0.956 | S. cerevisiae deletion strains, locus YMR307W, strain GAS1, hits give low values 0.909 and 1.05 | S. cerevisiae deletion strains, locus YNL067W, strain RPL9B, hits give low values 0.951 | S. cerevisiae deletion strains, locus YNL071W, strain lat1, hits give low values 0.994 | S. cerevisiae deletion strains, locus YNL128W, strain TEP1, hits give low values 0.985 | S. cerevisiae deletion strains, locus YNL153C, strain GIM3, hits give low values 0.933 | S. cerevisiae deletion strains, locus YNL175C, strain NOP13, hits give low values 1.02 | S. cerevisiae deletion strains, locus YNL183C, strain NPR1, hits give low values 0.952 | S. cerevisiae deletion strains, locus YNL197C, strain WHI3, hits give low values 1.03 | S. cerevisiae deletion strains, locus YNL209W, strain ssb2, hits give low values 0.988 | S. cerevisiae deletion strains, locus YNL224C, strain SQS1, hits give low values 1.01 | S. cerevisiae deletion strains, locus YNL233W, strain BNI4, hits give low values 0.947 | S. cerevisiae deletion strains, locus YNL248C, strain rpa49, hits give low values 1.02 | S. cerevisiae deletion strains, locus YNL250W, strain rad50, hits give low values 0.992 | S. cerevisiae deletion strains, locus YNL271C, strain bni1, hits give low values 0.994 | S. cerevisiae deletion strains, locus YNL298W, strain CLA4, hits give low values 0.979 | S. cerevisiae deletion strains, locus YNL307C, strain MCK1, hits give low values 0.931 | S. cerevisiae deletion strains, locus YNL322C, strain KRE1 (second series), hits give low values 0.986 | S. cerevisiae deletion strains, locus YNL322C, strain KRE1, hits give low values 0.997 and 1.03 | S. cerevisiae deletion strains, locus YNR049C, strain mso1, hits give low values 0.988 | S. cerevisiae deletion strains, locus YNR052C, strain pop2, hits give low values 1.01 | S. cerevisiae deletion strains, locus YOL006C, strain TOP1, hits give low values 0.909 | S. cerevisiae deletion strains, locus YOL012C, strain htz1 0.855 | S. cerevisiae deletion strains, locus YOL147C, strain pex11, hits give low values 0.995 | S. cerevisiae deletion strains, locus YOR001W, strain rrp6, hits give low values 0.965 | S. cerevisiae deletion strains, locus YOR061W, strain CKA2, hits give low values 1.01 | S. cerevisiae deletion strains, locus YOR069W, strain VPS5, hits give low values 1.01 | S. cerevisiae deletion strains, locus YOR070C, strain gyp1, hits give low values 0.996 | S. cerevisiae deletion strains, locus YOR080W, strain dia2, hits give low values 0.986 | S. cerevisiae deletion strains, locus YOR083W, strain WHI5 (second series), hits give low values 1.03 | S. cerevisiae deletion strains, locus YOR083W, strain WHI5, hits give low values 0.954 | S. cerevisiae deletion strains, locus YOR106W, strain vam3, hits give low values 0.927 | S. cerevisiae deletion strains, locus YOR136W, strain idh2, hits give low values 0.991 | S. cerevisiae deletion strains, locus YOR144C, strain elg1, hits give low values 1.01 | S. cerevisiae deletion strains, locus YOR184W, strain ser1, hits give low values 0.95 | S. cerevisiae deletion strains, locus YOR231W, strain MKK1, hits give low values 1.05 | S. cerevisiae deletion strains, locus YOR265W, strain rbl2, hits give low values 0.987 | S. cerevisiae deletion strains, locus YOR270C, strain vph1, hits give low values 0.835 | S. cerevisiae deletion strains, locus YOR290C, strain snf2, hits give low values 1.01 | S. cerevisiae deletion strains, locus YOR316C, strain cot1, hits give low values 1.01 | S. cerevisiae deletion strains, locus YPL051W, strain arl3, hits give low values 0.983 | S. cerevisiae deletion strains, locus YPL055C, strain LGE1, hits give low values 0.918 | S. cerevisiae deletion strains, locus YPL078C, strain atp4, hits give low values 0.947 | S. cerevisiae deletion strains, locus YPL106C, strain sse1, hits give low values 1.02 | S. cerevisiae deletion strains, locus YPL240C, strain hsp82, hits give low values 0.977 | S. cerevisiae deletion strains, locus YPL241C, strain CIN2, hits give low values 1.01 | S. cerevisiae deletion strains, locus YPL256C, strain CLN2, hits give low values 1.04 | S. cerevisiae deletion strains, locus YPR119W, strain clb2, hits give low values 1 | S. cerevisiae deletion strains, locus YPR141C, strain kar3, hits give low values 0.989 | S. cerevisiae deletion strains, locus YPR163C, strain tif3, hits give low values 1 | S. cerevisiae deletion strains, locus YPR167C, strain met16, hits give low values 1 | S. cerevisiae deletion strains, strain wtn01, hits give low values 0.956 | S. cerevisiae strains, strain wild type, hits give low values 0.975
